Hit rate of the full screen: of about 340,000 compounds, about 2,100 (0.62%) were called active.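 How the source made its calls: active means first-screen hits whose inhibition reached a set limit at any dose in the follow-up dose series; inconclusive means inhibition above the set first-screen limit but never retested; inactive means the rest.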 These entries were drawn from the full list. Measured potencies and affinities stand elsewhere.
The molecules below were run against Rac GTPase-activating protein 1 (Homo sapiens) (UniProt Q9H0H5) (assay: blockers of MgcRacGAP-driven Rac1 GTP hydrolysis – biochemical, ADP Hunter fluorescence, primary and confirmatory, confirmation (AID 624330;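 further: fluorescence reports GDP produced by GAP-driven GTP hydrolysis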)). Details: MgcRacGAP-stimulated Rac1 GTP hydrolysis, at 30 µM, active compounds read high, GST-tagged Rac1 F28L mutant substrate.
Sequence of Rac GTPase-activating protein 1 (Homo sapiens) (Q9H0H5 whole entry, looked up): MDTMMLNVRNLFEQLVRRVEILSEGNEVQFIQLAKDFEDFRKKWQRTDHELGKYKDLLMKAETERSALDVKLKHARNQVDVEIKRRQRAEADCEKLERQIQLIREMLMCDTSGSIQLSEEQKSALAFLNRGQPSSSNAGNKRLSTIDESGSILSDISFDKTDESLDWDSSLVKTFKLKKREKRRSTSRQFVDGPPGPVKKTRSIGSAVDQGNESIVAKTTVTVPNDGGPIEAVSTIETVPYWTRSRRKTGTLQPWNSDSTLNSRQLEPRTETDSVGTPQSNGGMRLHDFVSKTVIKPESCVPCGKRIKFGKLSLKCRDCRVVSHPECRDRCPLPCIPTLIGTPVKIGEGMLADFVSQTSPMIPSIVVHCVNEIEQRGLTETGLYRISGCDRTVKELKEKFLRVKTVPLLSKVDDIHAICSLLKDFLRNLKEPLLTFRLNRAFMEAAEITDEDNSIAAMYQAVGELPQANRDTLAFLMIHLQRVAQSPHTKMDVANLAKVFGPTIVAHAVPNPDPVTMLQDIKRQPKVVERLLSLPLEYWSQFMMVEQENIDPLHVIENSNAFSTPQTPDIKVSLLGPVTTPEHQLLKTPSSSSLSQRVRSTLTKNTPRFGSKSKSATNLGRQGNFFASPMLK

inhibition, inactive:
COc1ccc(Cl)cc1C(=O)NCCN1CCOCC1 3.67%
Cc1cccc(NS(=O)(=O)c2ccc(C)c(C(=O)NCC(c3ccco3)N3CCCCC3)c2)c1 (stereo not given) 4.69%
CC(=O)c1ccc2c(c1)N(C)c1ccccc1S2 18.2%
COc1ccc(/C(C)=N/Nc2ccc(C(=O)O)cc2)cc1OC -0.19%
C/C(=N\NC(=O)c1ccccc1F)c1cccc(NC(=O)c2ccc(C)cc2)c1 5.2%
CCOC(=O)Nc1ccc2c(c1)N(C(=O)CN(C)C)c1ccccc1S2 -22.2%
COC(=O)c1ccc2c(c1)NC(=O)c1ccccc1S2 8.59%
C/C(=N\NC(=O)c1ccccc1F)c1cccc(NC(=O)c2ccccc2)c1 4.16%
C=CC(=O)N1c2ccccc2Sc2ccc(NC(=O)OCC)cc21 6.2%
C/C(=N\Nc1ccc(C(=O)O)cc1)c1ccc(Br)cc1 14%
Cc1ccc(CN2[C@@H](Cc3ccccc3)C(=O)CS2(=O)=O)cc1 3.43%
O=C(NNC(=O)c1n[nH]c2ccccc12)c1ccccc1 4.79%
CN1CCN(c2cc(C(F)(F)F)nc(-c3ccccn3)n2)CC1 1.81%
C=CCn1c(SCc2ccc(C(=O)OC)cc2)nnc1-c1sc(N)nc1C 3.61%
COc1ccccc1CCNC(=O)NC1CCCCC1 3.38%
Cc1ccccc1N(CC(=O)NCCc1ccccc1)C(=O)c1ccc(N2CCCC2)nc1 -2.74%
COc1cccc(OC)c1C(=O)NC(=S)NCc1cccnc1 6.24%
CCC1CCCCN1C(=O)COc1ccc2c(c1)OCO2 (stereo not given) 2.24%
Cc1ccc(C(=O)c2c3ccc([N+](=O)[O-])cc3[n+]([O-])n2CCCN)cc1 8.83%
C/C(=N\NC(=O)c1ccc(O)cc1)c1cccc(NC(=O)c2ccc(Cl)cc2)c1 8.52%
CC(=O)Nc1cccc(/C(C)=N/NC(=O)c2ccc(O)cc2)c1 0.87%
Cc1cccc(C(=O)Nc2cccc(C(=O)N3CCOCC3)c2)c1 -5.11%
COCCNC(=S)Nc1cc2oc3ccccc3c2cc1OC 17.8%
COCCNC(=S)Nc1cc(OC)c(NC(=O)c2ccco2)cc1OC 3.43%
CC(=O)N1CCc2c(sc(NC(=O)Cc3ccc(C)cc3C)c2C#N)C1 -2.35%
Cc1cccc(-n2cnc(C(=O)N/N=C/c3ccccc3)c2)n1 6.69%
COc1ccc(/C=N/NC(=O)c2nc(-c3ccccc3)n(-c3ccccc3)n2)cc1OC 6.46%
Cc1cc(C(=O)N/N=C/c2c(C)nn(-c3ccccc3)c2C)n[nH]1 -3.78%
Cc1nn(-c2ccccc2)c(C)c1-c1cc(C(=O)N/N=C/c2ccc(O)cc2)[nH]n1 19.3%
COc1ccc(/C=N/NC(=O)c2nc(-c3ccccc3)cc(-c3ccccc3)n2)cc1O 24.5%
COc1ccc(/C=N/NC(=O)c2nc(-c3ccccc3)n(-c3ccccc3)n2)cc1 -5.29%
COc1ccc(/C=N/NC(=O)c2nc(-c3ccccc3)cc(-c3ccccc3)n2)cc1OC 11.2%
Cc1cccc(-n2cnc(C(=O)N/N=C\c3ccc(Br)cc3)c2)n1 12.1%
O=C1CCC2(CC1)NC(=O)N(c1ccccc1)N2 -10.2%
O=C1CNC(=S)N1CCOc1ccccc1 -1.2%
COc1ccc(S(=O)(=O)Nc2cc(C(=O)NCCC(C)C)ccc2N2CCOCC2)cc1 -3.38%
CCOc1ccc(-c2cc(C(=O)N3CCCC3)c3ccccc3n2)cc1 1.87%
CCOC(=O)COc1ccccc1-c1ccno1 5.09%
COc1ccc(S(=O)(=O)Cc2ccc(C(=O)NCC(OC)OC)o2)cc1 5.28%
CCC1C(=O)NCCN1C(=O)c1cc(COc2cc(C)ccc2C)on1 (stereo not given) 13.8%
O=C(NCc1cccnc1)c1ccccn1 3.14%
O=C(Nc1cnccn1)Nc1ccc(Cl)cc1Cl -2.37%
O=C(CCc1c[nH]c2ccccc12)NCCc1ccccc1 7.24%
O=C(CCc1c[nH]c2ccccc12)NCCc1ccc(Cl)cc1 6.06%
Cc1ccc(NC(=O)C(OC(=O)c2cnc(C)cn2)c2ccccc2)c([N+](=O)[O-])c1 (stereo not given) 4.33%
O=C(COc1ccc2cc(Br)ccc2c1)N1CCCC1 8.08%
CCCOC(=O)c1ccc(Oc2c(-c3ccc(O)cc3O)n[nH]c2C)cc1 19.3%
COc1ccc(-c2[nH]ncc2-c2csc(C)n2)c(O)c1 13.3%
Cc1[nH]nc(-c2ccc(O)c(C)c2O)c1Oc1ccccc1 18.4%
CCOc1ccc(-c2n[nH]c(C)c2Oc2ccc(OC)cc2)c(O)c1 11%
O=S(=O)(N/N=C\c1ccccc1O)c1ccc(Cl)cc1 6.73%
O=C1CC(C(=O)Nc2ccc(Cl)cc2)S/C(=N\N=C\c2ccco2)N1 (stereo not given) 10.6%
c1ccc(CCNc2ccnc3cc4ccccc4cc23)cc1 13.8%
COc1ccc(Nc2ccnc3ccccc23)cc1 3.59%
COCCN1C(=O)N(c2ccccc2)C(=O)C1CC(=O)Nc1cc(OC)cc(OC)c1 (stereo not given) -13.2%
COC(=O)C(Cc1cncn1COCc1ccccc1)NC(=O)OC(C)(C)C (stereo not given) 4.31%
c1ccc(CN2CCN(c3ncnc4c3[nH]c3ccccc34)CC2)cc1 20.2%
Cc1ccc2[nH]c3c(N4CCN(Cc5ccccc5)CC4)ncnc3c2c1 22.2%
O=C(CCCc1ccccc1)Nc1ccnn1C1CCN(Cc2ccccc2F)CC1 7.8%
Cc1occc1C(=O)NNC(=O)C1CCCC1 0.63%
COc1cccc(CN2CCSCC2)c1 16.8%
COc1ccc(CN2CCOCC2)cc1OC 11.6%
COc1ccc(CN2CCN(C(=O)c3cccc4ccccc34)CC2)cc1OC 30.3%
CNC(=O)NC(=O)C(C)N1CCN(C/C=C/c2ccccc2)CC1 (stereo not given) -5.37%
COc1ccc(CN2CCN(C)CC2)cc1OCc1ccccc1 8.63%
COc1cc(OC)cc(C(=O)N2CCN(Cc3cccc(F)c3)CC2)c1 27.4%
COc1ccc(N2CCN(C(C)C(=O)N(C)Cc3ccccc3)CC2)cc1 (stereo not given) 11%
COc1ccc(CN2CCC(Cc3ccccc3)CC2)cc1OC 29.4%
O=C(CN(c1ccccn1)S(=O)(=O)c1ccccc1)N/N=C/c1cccc([N+](=O)[O-])c1 6.03%
CC(NC(=O)C1CCN(c2nnc(N3CCCC3=O)s2)CC1)c1ccccc1 (stereo not given) 1.18%
Cc1nn(-c2cc(C(F)(F)F)ccc2Cl)c2nc(C(F)(F)F)[nH]c(=O)c12 6.22%
CCN1C(=O)CC(N2CCN(c3cccc(OC)c3)CC2)C1=O (stereo not given) 7.87%
COc1ccc(CN2CCN(c3ccccc3OC)CC2)c(OC)c1 25.9%
COc1cc(OC)c(OC)cc1CN1CCN(Cc2cccc(F)c2)CC1 9.82%
CC(C(=O)N(C)Cc1cccc(F)c1)N1CCN(S(=O)(=O)c2ccc3c(c2)OCCCO3)CC1 (stereo not given) 4.74%
COc1ccc(CN2CCN(C(C)C(=O)N3CCc4ccccc43)CC2)cc1OC (stereo not given) 7.8%
COc1cc(CN2CCN(Cc3ccc(C)cc3)CC2)c([N+](=O)[O-])cc1OC 31.1%
COc1ccc(CN2CCN(S(=O)(=O)c3ccc(F)cc3)CC2)cc1OC 19.8%
COc1ccc(CN2CCN(c3ncccn3)CC2)c(OC)c1 9.88%
COc1cc(CN2CCN(Cc3ccc([N+](=O)[O-])cc3)CC2)c([N+](=O)[O-])cc1OC 28.4%
CC(NCC(c1ccco1)N1CCCCC1)C(=O)NC1CCCC1 (stereo not given) 6.01%
Cc1[nH]ccc(=O)c1OCc1ccc(Cl)cc1 8.17%
CCCSc1nnc2c(n1)OC(c1cccn1C)N(C(C)=O)c1ccccc1-2 (stereo not given) 7.61%
Cc1cccc(NC(=O)Nc2cnccn2)c1C 7.34%
COc1cc(C(=O)NC2CCCC2)c(Br)c(OC)c1OC 11.2%
Cc1ccc(C(CNS(=O)(=O)c2ccc(F)cc2)N2CCN(C)CC2)cc1 (stereo not given) 3.73%
C#CCOCCOCCOCCNc1nc(N2CCN(C(=O)[C@H]([C@@H](C)O)n3cc(CCCCN)nn3)CC2)nc(N2CCN(C(=O)[C@H](C)n3cc(CCCN=C(N)N)nn3)CC2)n1 6.19%
CCOc1ncccc1C(=O)OCC(=O)c1ccc(OC)c(OC)c1 2%
CCCN1CCC(N(CCc2ccccc2)Cc2ccccc2)CC1 -10%
COc1cccc(CN2CCC(N(CCc3ccccc3)Cc3ccccc3)CC2)c1OC 22.3%
CSc1nnc(-c2ccc(S(=O)(=O)N3CCCCC3)cc2)o1 1%
CCC(C)c1ccccc1NC(=O)C(C)OC(=O)c1ccco1 (stereo not given) 1.05%
O=c1c(Cc2c(F)cccc2Cl)c(O)ccn1CC1CCCO1 (stereo not given) -2.7%
CCOC(=O)CCc1c(C)nc2cc(-c3ccc(Cl)cc3)[nH]n2c1=O -6.3%
O=C(CCNC(=O)c1ccco1)Nc1ccc(SC(F)F)cc1 -1.92%

Source: PubChem BioAssay AID624330 (Southern Research Specialized Biocontainment Screening …, 2012)
